Measured values published in paper PMC7862700, “An all-to-all approach to the identification of sequence-specific readers for epigenetic DNA modifications on cytosine”.

Assays:
Experiment in all cases: DAPPL (digital affinity profiling via proximity ligation, sequencing); 10 mM Tris-HCl pH 7.5, 50 mM NaCl, 1 mM DTT, 4% glycerol, room temperature, 30 min; GST-TFs on glutathione beads, 16-mer random dsDNA library, 0.1% formaldehyde crosslink after washing; high values mean tight binding
ETV5 = ETV5 (Homo sapiens, UniProt P41161 1-510); details: protein: recombinant; tags: N-terminal GST; dsDNA, one strand shown
Chain of ETV5 (P41161 whole entry, the tested form may be a part): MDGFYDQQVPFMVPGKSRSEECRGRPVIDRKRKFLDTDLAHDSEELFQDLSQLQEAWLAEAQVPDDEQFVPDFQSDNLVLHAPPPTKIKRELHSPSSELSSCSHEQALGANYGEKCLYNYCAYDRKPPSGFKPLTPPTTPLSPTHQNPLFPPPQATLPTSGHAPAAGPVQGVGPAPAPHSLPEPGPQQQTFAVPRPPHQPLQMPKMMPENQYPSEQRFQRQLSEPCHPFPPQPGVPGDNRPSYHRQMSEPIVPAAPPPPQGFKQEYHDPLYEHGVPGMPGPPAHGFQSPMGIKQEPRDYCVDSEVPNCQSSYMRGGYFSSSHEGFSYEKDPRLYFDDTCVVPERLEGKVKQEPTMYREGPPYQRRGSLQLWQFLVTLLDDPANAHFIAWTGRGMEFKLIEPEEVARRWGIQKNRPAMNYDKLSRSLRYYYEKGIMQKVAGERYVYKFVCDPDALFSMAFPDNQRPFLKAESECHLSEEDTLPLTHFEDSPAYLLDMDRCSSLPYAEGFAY
Procedure, shortened: (§1)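 Sequencing on an Illumina NextSeq500 followed washing, crosslinking with 0.1% formaldehyde, proximity ligation (BsaI/T4 ligase, 1 h, 37 °C) and PCR amplification of pools that had been incubated for 30 min at room temperature with 200 nmole of a random double-stranded 16-mer DNA library in Tris/NaCl/DTT/glycerol buffer. Each pool held DNA-barcoded human transcription factors, expressed in yeast as GST fusions and captured on glutathione beads, plus a tag-only sample. Binding signal is a hexamer's read frequency for a factor divided by its frequency in the tag-only sample.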

HSF1 = HSF1 (Homo sapiens, UniProt Q00613 1-529); details: protein: recombinant; tags: N-terminal GST; chain copies: 3; dsDNA, one strand shown
Chain of HSF1 (Q00613 whole entry): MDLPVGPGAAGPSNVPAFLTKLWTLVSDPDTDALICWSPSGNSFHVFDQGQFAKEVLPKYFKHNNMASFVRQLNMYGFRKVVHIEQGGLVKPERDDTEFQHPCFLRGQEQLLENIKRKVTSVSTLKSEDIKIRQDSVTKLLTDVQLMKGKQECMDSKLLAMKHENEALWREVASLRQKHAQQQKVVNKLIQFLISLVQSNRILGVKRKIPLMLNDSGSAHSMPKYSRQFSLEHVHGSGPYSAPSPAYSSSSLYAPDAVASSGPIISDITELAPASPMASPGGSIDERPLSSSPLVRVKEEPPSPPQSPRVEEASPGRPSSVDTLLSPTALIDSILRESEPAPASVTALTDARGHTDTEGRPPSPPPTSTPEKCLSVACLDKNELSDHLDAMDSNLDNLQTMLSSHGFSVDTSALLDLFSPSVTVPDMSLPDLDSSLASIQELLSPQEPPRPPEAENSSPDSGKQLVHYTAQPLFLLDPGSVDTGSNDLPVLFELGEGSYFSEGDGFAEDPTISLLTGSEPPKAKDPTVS
Procedure, shortened: as §1

ELF4 = ELF4 (Homo sapiens, UniProt Q99607 1-663); details: protein: recombinant; tags: N-terminal GST; dsDNA, one strand shown
Chain of ELF4 (Q99607 whole entry): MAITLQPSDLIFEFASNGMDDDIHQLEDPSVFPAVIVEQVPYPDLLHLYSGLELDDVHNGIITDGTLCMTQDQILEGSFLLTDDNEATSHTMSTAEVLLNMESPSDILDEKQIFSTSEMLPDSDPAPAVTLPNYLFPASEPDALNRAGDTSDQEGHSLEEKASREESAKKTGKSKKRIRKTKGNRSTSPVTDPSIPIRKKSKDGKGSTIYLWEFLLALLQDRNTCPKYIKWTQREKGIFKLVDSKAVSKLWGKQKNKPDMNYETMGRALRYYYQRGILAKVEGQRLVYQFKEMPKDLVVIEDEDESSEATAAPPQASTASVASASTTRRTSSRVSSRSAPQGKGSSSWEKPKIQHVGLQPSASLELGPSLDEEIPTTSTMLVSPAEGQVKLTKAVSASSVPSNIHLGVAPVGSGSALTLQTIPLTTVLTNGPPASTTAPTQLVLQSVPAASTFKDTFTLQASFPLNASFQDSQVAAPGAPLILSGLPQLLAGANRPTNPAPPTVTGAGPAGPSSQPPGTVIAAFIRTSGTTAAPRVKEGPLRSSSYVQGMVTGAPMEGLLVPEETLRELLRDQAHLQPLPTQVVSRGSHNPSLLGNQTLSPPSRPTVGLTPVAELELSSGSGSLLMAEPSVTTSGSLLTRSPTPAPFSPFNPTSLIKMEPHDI
Procedure, shortened: as §1

ELK4 = biological target: T1, ELK4 (Homo sapiens, UniProt P28324-2 1-405); details: protein: recombinant; tags: N-terminal GST; dsDNA, one strand shown
T1 sequence: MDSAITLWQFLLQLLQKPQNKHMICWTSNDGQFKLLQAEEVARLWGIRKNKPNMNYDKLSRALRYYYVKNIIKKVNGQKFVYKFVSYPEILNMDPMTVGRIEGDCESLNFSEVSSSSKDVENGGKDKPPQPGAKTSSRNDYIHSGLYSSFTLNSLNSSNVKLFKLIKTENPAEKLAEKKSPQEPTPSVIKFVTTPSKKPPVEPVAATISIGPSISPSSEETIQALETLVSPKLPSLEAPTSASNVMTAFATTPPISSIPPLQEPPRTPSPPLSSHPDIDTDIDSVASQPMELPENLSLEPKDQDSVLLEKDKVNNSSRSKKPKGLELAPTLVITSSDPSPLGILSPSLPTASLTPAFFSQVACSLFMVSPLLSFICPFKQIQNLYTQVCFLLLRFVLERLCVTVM
Procedure, shortened: as §1

ETV2 = biological target: T2, ETV2 (Homo sapiens, UniProt O00321 1-342); details: protein: recombinant; tags: N-terminal GST; dsDNA, one strand shown
T2 sequence: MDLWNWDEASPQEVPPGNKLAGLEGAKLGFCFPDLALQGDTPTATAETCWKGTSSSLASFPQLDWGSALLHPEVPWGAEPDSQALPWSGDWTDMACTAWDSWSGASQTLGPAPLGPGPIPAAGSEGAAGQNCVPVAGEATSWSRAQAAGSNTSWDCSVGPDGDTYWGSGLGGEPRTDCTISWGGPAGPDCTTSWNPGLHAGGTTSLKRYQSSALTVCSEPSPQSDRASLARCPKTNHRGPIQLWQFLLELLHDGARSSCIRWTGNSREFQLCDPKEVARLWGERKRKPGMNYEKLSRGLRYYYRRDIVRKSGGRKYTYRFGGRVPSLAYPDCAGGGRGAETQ
Procedure, shortened: as §1

CRX = CRX (Homo sapiens, UniProt O43186 1-299); details: protein: recombinant; tags: N-terminal GST; dsDNA, one strand shown
Chain of CRX (O43186 whole entry): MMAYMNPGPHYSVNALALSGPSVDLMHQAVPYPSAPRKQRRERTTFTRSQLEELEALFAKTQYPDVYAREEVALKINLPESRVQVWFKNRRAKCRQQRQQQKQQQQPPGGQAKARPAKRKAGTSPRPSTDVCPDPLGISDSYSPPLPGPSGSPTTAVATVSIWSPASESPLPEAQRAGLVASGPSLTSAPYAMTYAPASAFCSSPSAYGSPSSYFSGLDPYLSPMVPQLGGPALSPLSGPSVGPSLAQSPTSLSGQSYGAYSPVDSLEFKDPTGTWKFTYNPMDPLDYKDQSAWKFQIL
Procedure, shortened: as §1

ETV1 = ETV1 (Homo sapiens, UniProt P50549 1-477); details: protein: recombinant; tags: N-terminal GST; dsDNA, one strand shown
Chain of ETV1 (P50549 whole entry): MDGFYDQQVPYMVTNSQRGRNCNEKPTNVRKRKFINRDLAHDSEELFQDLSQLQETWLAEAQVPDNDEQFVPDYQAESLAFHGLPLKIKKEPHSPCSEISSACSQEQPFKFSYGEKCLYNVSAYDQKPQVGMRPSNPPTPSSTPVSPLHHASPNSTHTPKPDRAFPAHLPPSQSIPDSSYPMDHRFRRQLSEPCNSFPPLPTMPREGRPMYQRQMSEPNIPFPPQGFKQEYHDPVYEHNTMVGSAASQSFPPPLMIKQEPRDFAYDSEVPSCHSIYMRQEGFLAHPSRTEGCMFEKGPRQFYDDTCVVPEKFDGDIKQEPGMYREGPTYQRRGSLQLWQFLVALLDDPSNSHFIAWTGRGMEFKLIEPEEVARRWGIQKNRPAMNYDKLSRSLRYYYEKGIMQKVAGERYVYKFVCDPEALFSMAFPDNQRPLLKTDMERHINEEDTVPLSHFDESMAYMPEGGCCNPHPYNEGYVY
Procedure, shortened: as §1

ERF = biological target: T3, ERF (Homo sapiens, UniProt P50548 1-548); details: protein: recombinant; tags: N-terminal GST; dsDNA, one strand shown
T3 sequence: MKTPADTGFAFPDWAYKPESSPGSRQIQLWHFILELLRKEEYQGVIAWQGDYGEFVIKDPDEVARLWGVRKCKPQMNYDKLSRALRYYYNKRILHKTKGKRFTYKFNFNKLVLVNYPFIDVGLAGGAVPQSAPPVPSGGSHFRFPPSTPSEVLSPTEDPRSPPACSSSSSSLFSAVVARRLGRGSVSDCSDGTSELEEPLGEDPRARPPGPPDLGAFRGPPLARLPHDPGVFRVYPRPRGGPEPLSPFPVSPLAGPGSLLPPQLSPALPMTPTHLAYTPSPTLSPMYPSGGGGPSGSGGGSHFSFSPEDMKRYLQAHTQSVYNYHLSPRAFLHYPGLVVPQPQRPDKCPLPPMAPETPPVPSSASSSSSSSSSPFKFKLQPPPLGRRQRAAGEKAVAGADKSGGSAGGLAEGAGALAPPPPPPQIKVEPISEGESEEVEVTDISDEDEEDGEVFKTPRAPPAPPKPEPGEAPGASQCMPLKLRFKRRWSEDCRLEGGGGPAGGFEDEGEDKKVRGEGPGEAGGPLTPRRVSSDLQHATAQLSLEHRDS
Procedure, shortened: as §1

ETV3L = biological target: T4, ETV3L (Homo sapiens, UniProt Q6ZN32 1-361); details: protein: recombinant; tags: N-terminal GST; dsDNA, one strand shown
T4 sequence: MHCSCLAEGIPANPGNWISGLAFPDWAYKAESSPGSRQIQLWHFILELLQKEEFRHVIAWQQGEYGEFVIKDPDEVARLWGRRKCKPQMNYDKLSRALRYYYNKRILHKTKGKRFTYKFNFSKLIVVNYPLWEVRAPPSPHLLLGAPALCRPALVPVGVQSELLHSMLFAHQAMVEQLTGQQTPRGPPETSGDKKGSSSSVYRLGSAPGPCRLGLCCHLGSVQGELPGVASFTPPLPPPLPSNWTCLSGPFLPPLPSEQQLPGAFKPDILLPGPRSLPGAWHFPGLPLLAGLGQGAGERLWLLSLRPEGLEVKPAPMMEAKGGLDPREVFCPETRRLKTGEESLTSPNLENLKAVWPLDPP
Procedure, shortened: as §1

ETS2 = biological target: T5, ETS2 (Homo sapiens, UniProt P15036 1-469); details: protein: recombinant; tags: N-terminal GST; dsDNA, one strand shown
T5 sequence: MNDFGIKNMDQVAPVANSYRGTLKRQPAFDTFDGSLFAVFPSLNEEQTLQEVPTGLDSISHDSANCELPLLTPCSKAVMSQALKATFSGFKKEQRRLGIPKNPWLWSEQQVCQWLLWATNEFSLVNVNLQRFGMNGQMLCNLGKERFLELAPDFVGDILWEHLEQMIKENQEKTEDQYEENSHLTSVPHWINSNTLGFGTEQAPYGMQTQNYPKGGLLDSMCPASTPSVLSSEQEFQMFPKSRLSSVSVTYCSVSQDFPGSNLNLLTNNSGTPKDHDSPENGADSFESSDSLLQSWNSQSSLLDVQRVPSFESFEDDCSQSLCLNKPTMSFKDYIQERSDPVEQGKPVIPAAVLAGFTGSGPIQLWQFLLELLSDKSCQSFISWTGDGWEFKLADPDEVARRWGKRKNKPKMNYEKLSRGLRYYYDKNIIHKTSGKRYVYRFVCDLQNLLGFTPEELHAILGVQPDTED
Procedure, shortened: as §1

ETV7 = biological target: T6, ETV7 (Homo sapiens, UniProt Q9Y603 1-341); details: protein: recombinant; tags: N-terminal GST; dsDNA, one strand shown
T6 sequence: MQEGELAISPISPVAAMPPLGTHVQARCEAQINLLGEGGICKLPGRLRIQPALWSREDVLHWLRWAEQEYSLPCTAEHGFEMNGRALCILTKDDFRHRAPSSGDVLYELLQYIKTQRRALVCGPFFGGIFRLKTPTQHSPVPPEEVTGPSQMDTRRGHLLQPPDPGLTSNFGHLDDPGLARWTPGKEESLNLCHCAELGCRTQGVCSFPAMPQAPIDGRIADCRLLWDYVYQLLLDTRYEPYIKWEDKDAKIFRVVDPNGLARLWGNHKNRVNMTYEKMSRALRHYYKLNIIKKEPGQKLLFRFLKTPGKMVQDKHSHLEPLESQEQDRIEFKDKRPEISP
Procedure, shortened: as §1

ETV3 = biological target: T7, ETV3 (Homo sapiens, UniProt P41162-2 1-143); details: protein: recombinant; tags: N-terminal GST; dsDNA, one strand shown
T7 sequence: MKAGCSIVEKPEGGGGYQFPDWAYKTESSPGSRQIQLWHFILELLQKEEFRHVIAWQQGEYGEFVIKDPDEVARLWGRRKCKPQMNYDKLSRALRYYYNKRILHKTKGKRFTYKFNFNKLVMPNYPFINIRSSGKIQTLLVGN
Procedure, shortened: as §1

ELF3 = biological target: T8, ELF3 (Homo sapiens, UniProt P78545 1-371); details: protein: recombinant; tags: N-terminal GST; dsDNA, one strand shown
T8 sequence: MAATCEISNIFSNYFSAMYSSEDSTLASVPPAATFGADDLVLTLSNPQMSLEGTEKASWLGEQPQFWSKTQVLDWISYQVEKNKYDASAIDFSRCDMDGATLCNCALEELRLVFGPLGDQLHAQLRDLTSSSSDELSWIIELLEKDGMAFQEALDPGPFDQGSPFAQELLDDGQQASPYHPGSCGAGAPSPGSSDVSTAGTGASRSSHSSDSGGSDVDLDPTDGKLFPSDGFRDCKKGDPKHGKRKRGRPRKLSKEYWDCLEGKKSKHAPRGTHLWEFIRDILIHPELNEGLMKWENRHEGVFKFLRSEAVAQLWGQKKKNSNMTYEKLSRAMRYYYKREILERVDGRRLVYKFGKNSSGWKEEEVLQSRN
Procedure, shortened: as §1

SPDEF = biological target: T9, SPDEF (Homo sapiens, UniProt O95238 1-335); details: protein: recombinant; tags: N-terminal GST; dsDNA, one strand shown
T9 sequence: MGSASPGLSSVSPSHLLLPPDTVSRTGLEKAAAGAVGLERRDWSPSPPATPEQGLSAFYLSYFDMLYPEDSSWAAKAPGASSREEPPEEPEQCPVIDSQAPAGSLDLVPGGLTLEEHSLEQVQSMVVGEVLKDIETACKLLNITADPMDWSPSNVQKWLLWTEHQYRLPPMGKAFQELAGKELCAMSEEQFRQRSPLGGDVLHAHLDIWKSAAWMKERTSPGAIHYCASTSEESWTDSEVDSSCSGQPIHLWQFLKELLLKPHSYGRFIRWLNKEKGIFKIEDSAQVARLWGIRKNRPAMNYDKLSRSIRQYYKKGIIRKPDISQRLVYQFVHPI
Procedure, shortened: as §1

ELF5 = biological target: T10, ELF5 (Homo sapiens, UniProt Q9UKW6-2 1-255); details: protein: recombinant; tags: N-terminal GST; dsDNA, one strand shown
T10 sequence: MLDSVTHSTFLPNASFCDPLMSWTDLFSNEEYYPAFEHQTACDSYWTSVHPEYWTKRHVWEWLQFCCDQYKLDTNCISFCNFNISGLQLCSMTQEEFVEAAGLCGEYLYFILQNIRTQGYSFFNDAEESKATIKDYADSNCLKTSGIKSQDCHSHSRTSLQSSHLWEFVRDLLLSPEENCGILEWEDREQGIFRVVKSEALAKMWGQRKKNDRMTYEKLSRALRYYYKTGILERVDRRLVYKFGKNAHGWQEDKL
Procedure, shortened: as §1

ETV6 = ETV6 (Homo sapiens, UniProt P41212 1-452); details: protein: recombinant; tags: N-terminal GST; dsDNA, one strand shown
Chain of ETV6 (P41212 whole entry): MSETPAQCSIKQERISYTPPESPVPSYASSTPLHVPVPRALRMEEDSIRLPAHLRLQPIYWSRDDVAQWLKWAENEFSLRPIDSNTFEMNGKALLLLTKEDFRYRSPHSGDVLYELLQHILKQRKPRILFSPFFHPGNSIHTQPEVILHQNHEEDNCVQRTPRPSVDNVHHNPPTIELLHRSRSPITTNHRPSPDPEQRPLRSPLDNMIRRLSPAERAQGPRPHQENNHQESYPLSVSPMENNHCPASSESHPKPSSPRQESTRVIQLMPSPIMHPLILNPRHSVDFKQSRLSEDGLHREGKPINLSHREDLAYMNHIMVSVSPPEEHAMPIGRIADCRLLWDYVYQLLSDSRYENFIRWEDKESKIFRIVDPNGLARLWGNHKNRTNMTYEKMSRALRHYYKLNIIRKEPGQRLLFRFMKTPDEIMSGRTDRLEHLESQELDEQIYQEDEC
Procedure, shortened: as §1

| Sequence | binding signal (ETV5) | binding signal (HSF1) | binding signal (ELF4) | binding signal (ELK4) | binding signal (ETV2) | binding signal (CRX) | binding signal (ETV1) | binding signal (ERF) | binding signal (ETV3L) | binding signal (ETS2) | binding signal (ETV7) | binding signal (ETV3) | binding signal (ELF3) | binding signal (SPDEF) | binding signal (ELF5) | binding signal (ETV6) |
| --- | --- | --- | --- | --- | --- | --- | --- | --- | --- | --- | --- | --- | --- | --- | --- | --- |
| TATCAA | 1.03 fold enrichment (6-mer frequency, TF over GST control) | 1.01 fold enrichment (6-mer frequency, TF over GST control) | 1.03 fold enrichment (6-mer frequency, TF over GST control) | 1.09 fold enrichment (6-mer frequency, TF over GST control) | 1.11 fold enrichment (6-mer frequency, TF over GST control) | 1.21 fold enrichment (6-mer frequency, TF over GST control) | 1.01 fold enrichment (6-mer frequency, TF over GST control) | 1.08 fold enrichment (6-mer frequency, TF over GST control) | 1.06 fold enrichment (6-mer frequency, TF over GST control) | 1.05 fold enrichment (6-mer frequency, TF over GST control) | 1.09 fold enrichment (6-mer frequency, TF over GST control) | 1.04 fold enrichment (6-mer frequency, TF over GST control) | – | – | – | – |
| TCGATG | 1.11 fold enrichment (6-mer frequency, TF over GST control) | 1.26 fold enrichment (6-mer frequency, TF over GST control) | 1.2 fold enrichment (6-mer frequency, TF over GST control) | 1.09 fold enrichment (6-mer frequency, TF over GST control) | 1.03 fold enrichment (6-mer frequency, TF over GST control) | – | 1.11 fold enrichment (6-mer frequency, TF over GST control) | 1.08 fold enrichment (6-mer frequency, TF over GST control) | 1.15 fold enrichment (6-mer frequency, TF over GST control) | 1.03 fold enrichment (6-mer frequency, TF over GST control) | 1.17 fold enrichment (6-mer frequency, TF over GST control) | 1.1 fold enrichment (6-mer frequency, TF over GST control) | 1.1 fold enrichment (6-mer frequency, TF over GST control) | 1.07 fold enrichment (6-mer frequency, TF over GST control) | 1.07 fold enrichment (6-mer frequency, TF over GST control) | 1.09 fold enrichment (6-mer frequency, TF over GST control) |
